Assay [1] is described as follows: S16 Schwann cell viability assay (CellTiter-Glo assay) (AID 624031).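 Also: native untransfected S16 rat Schwann cells; cellular ATP luminescence as a viability measure; plate controls were DMSO-treated cells for no effect and cell-free wells for full effect; nearly all actives have a fitted effect of over 70% in size.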 To be noted: S16 rat Schwann cells viability, 24 h; series mostly up to 57.5 µM. The essentials:
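Parental S16 cells, 24 h compound, 37 °C. ATP-luminescence viability; DMSO = 0% activity, empty wells as reference; curves classified by fit quality and efficacy.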

Assay [2] can be described thus: S16 Schwann cell PMP22 intronic element beta-lactamase assay (AID 624044; calls by dose curve;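 also: 0% = DMSO and -100% = potassium clavulanate positive control; nearly all actives have a fitted effect of over 15% in size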). Particulars: S16 rat Schwann cells, PMP22 element beta-lactamase FRET, 24 h; ratio activity, negative = inhibition: at 38.3 µM (top of the series). In short, it runs like this:
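Rat S16 Schwann cells with beta-Lac driven by a PMP22 intronic element, compound-treated 24 h at 37 °C. LiveBLAzer FRET B/G read: 460 nm normalized to potassium clavulanate vs DMSO; 535 nm FRET as viability; concentration-effect curves classified.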

The test system of the next assay is W2. The assay can be described thus: qHTS profiling for inhibitors of Plasmodium falciparum proliferation (AID 504749). Also: nearly all actives have a fitted effect of over 60% in size. Also: potency is read from the fitted curve at half-maximal effect.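 As to activity, negative = inhibition: 0% = DMSO vehicle and full inhibition = artemisinin control.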 To be noted: P. falciparum in erythrocytes, SYBR Green DNA, 72 h; series mostly up to 28.7 µM. In short, it runs like this:
(§1)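 Parasite proliferation within erythrocytes, 72 h exposure. Endpoint: SYBR Green I fluorescence after overnight lysis at room temperature. Controls: 0.29 uM artemisinin, DMSO.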

Assay [3] is described as follows: qHTS assay to identify small molecules that stimulate interleukin-8 (IL-8) secretion (AID 651758; active = well fitted activation curve with a large enough effect in the signal ratio; the % refers to the signal ratio; also: 0% is about no effect). To be noted: HTRF ratio (665/615); series mostly up to 92.2 µM. In short, it runs like this: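 THP-1, 2000 cells/well; cpd 16 h, 37 C; add cryptate + XL665 anti-IL-8 Abs; RT 1-3 h; TR-FRET read.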
Background: qHTS replaces the single test concentration by a dilution series.

Assay [4] addresses Androgen receptor (Homo sapiens) (UniProt P10275). The experiment in a line: qHTS assay for small molecule agonists of androgen receptor signaling (AID 588515; active = well fitted curve in the direction sought with a large enough effect in the signal ratio, with a control signal flat; the % refers to the signal ratio; also: % is scaled to controls: 0 for no effect and ±100 for the full control effect). Particulars: AR-UAS-bla HEK293, beta-lactamase ratio, agonist 16 h; stronger effect = higher value. In short, it runs like this: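 EC50 and efficacy came from Hill fits of titrations (up to 92 uM) normalized to 30 nM R1881 as 100% and DMSO as 0%. Compound exposure was 16 h at 37 C on AR-UAS-bla HEK293 cells, with a 405/460/530 nm CCF4 fluorescence read.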

Assay [5] shares this target. The experiment in a line: qHTS assay for small molecule antagonists of androgen receptor signaling (AID 588516; active = well fitted curve in the direction sought with a large enough effect in the signal ratio, with a control signal flat, not every such curve was filed as active; the % refers to the signal ratio; also: % is scaled to controls: 0 for no effect and ±100 for the full control effect). To be noted: AR-UAS-bla HEK293, beta-lactamase ratio, antagonist mode, 16 h; series mostly up to 76.8 µM. In short, it runs like this: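 AR-UAS-bla GripTite HEK 293 cells (2000/well) treated with compound titrations plus 10 nM R1881 for 16 h at 37C. Beta-lactamase read by CCF4 FRET (460/530 nm); IC50 from Hill fits, normalized to R1881 and DMSO control wells.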

Another assay has as its system 3D7. The experiment in a line: qHTS profiling for inhibitors of Plasmodium falciparum proliferation (AID 504749). Also: nearly all actives have a fitted effect of over 60% in size. Also: potency is read from the fitted curve at half-maximal effect.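 As to activity, negative = inhibition: 0% = DMSO vehicle and full inhibition = artemisinin control.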 To be noted: P. falciparum in erythrocytes, SYBR Green DNA, 72 h; series mostly up to 28.7 µM. In short, it runs like this:
as §1

A further assay relates to CP185. The assay is described as above. To be noted: P. falciparum in erythrocytes, SYBR Green DNA, 72 h; series mostly up to 28.7 µM. The essentials:
as §1

A further assay has as its system CP192. The assay is described as above. To be noted: P. falciparum in erythrocytes, SYBR Green DNA, 72 h; series mostly up to 28.7 µM. The essentials: as §1
In another assay the test system is CP194. The description is as above. Particulars: P. falciparum in erythrocytes, SYBR Green DNA, 72 h; series mostly up to 28.7 µM. The essentials:
as §1

Another assay concerns CP201. Described as above. Particulars: P. falciparum in erythrocytes, SYBR Green DNA, 72 h; series mostly up to 28.7 µM. The essentials: as §1
Another assay has as its system CP203. Described as above. To be noted: P. falciparum in erythrocytes, SYBR Green DNA, 72 h; series mostly up to 28.7 µM. In short, it runs like this:
as §1

The test system of a further assay is CP238. The assay is described as above. To be noted: P. falciparum in erythrocytes, SYBR Green DNA, 72 h; series mostly up to 28.7 µM. The essentials:
as §1

A further assay has as its system CP247. The assay is described as above. To be noted: P. falciparum in erythrocytes, SYBR Green DNA, 72 h; series mostly up to 28.7 µM. In short, it runs like this: as §1
In the next assay the test system is CP286. Described as above. To be noted: P. falciparum in erythrocytes, SYBR Green DNA, 72 h; series mostly up to 28.7 µM. In short, it runs like this:
as §1

The subject of another assay is CP291. The description is as above. Particulars: P. falciparum in erythrocytes, SYBR Green DNA, 72 h; series mostly up to 28.7 µM. The essentials:
as §1

For another assay, the system named is CP305. Described as above. To be noted: P. falciparum in erythrocytes, SYBR Green DNA, 72 h; series mostly up to 28.7 µM. The essentials: as §1
For a further assay, the system named is DFO2036. The description is as above. Particulars: P. falciparum in erythrocytes, SYBR Green DNA, 72 h; series mostly up to 28.7 µM. In short, it runs like this: as §1
The test system of the next assay is DIV30. The assay is described as above. Particulars: P. falciparum in erythrocytes, SYBR Green DNA, 72 h; series mostly up to 28.7 µM. In short, it runs like this: as §1
For a further assay, the system named is PC49. The assay is described as above. To be noted: P. falciparum in erythrocytes, SYBR Green DNA, 72 h; series mostly up to 28.7 µM. The essentials: as §1

Results filed as inconclusive are left out. Values without a mark were called inactive. Calls of active or inactive are those of the source. Unless noted, calls follow the shape of the dose curve; as a rule, active = well fitted curve in the direction sought with a large enough effect; inconclusive = small, poorly fitted or top-dose-only effect, or another doubt; inactive = no such curve, though single readings can be large; an effect the other way counts as inactive or inconclusive.

This note sets out measurements from PubChem BioAssay (NCATS).

Chain of Androgen receptor (Homo sapiens) (P10275 whole entry, looked up): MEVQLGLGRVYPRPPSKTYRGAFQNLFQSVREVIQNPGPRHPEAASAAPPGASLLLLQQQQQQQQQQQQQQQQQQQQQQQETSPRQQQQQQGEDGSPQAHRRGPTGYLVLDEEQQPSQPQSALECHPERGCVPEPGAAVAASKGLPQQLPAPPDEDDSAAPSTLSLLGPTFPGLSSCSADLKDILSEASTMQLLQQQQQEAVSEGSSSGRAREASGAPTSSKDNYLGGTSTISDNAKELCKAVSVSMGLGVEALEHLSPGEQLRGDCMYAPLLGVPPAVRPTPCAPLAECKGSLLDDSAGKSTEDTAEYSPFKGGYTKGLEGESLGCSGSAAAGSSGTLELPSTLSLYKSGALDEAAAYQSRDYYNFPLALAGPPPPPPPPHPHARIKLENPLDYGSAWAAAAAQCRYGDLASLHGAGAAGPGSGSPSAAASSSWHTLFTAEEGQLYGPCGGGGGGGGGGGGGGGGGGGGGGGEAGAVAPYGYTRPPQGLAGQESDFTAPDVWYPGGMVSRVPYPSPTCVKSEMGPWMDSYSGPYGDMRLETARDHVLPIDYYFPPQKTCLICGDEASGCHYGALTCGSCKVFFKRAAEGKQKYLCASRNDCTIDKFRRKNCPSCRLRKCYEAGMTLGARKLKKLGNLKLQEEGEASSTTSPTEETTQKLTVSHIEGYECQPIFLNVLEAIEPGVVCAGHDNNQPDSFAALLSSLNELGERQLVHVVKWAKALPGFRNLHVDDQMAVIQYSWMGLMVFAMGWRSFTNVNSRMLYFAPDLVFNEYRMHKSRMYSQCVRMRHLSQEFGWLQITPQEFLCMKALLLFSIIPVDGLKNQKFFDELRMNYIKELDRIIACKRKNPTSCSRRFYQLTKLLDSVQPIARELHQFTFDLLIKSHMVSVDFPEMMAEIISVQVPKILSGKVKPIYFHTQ

In the case of `CO[C@H]1/C=C/O[C@@]2(C)Oc3c(C)c(O)c4c(O)c(c5c(c4c3C2=O)NC2(CCN(CC(C)C)CC2)N=5)=NC(=O)/C(C)=C\C=C\[C@H](C)[C@H](O)[C@@H](C)[C@@H](O)[C@@H](C)[C@H](OC(C)=O)[C@@H]1C`, the Potency entry in assay [1] and in assay [2] was “inactive” throughout. Further, the Potency in the assay on W2 is 4.78 µM (active).

With `O=C(OCC(COC(=O)c1ccccc1)(COC(=O)c1ccccc1)COC(=O)c1ccccc1)c1ccccc1`, the outcome in [3] was inactive.

With `CN(C)c1ccc(C2(c3ccc(N(C)C)cc3)OC(=O)c3cc(N(C)C)ccc32)cc1`, the activation in [4] is 19.5%. In addition, the outcome in assay [5] was inactive.

For the molecule `CN1[C@H]2CC(OC(=O)[C@H](CO)c3ccccc3)C[C@H]1[C@H]1O[C@H]12` (stereo partly drawn), the Potency result (in assay [1]; in [2]; with 3D7; in the assay with CP185; with CP192; with CP194) was “inactive” throughout. The Potency result with CP201, in the assay with CP203, with CP238, with CP247, in the assay on CP286 and in the assay with CP291 was “inactive” in each case. The Potency result with CP305, in the assay with DFO2036, with DIV30 and in the assay on PC49 was “inactive” throughout. In assay [3], the result was inactive.
